Assay outcomes deposited in PubChem BioAssay by National Center for Advancing Translational Sciences (NCATS).
RORgamma inh – qHTS for inhibitors of ROR gamma transcriptional activity. Drosophila S2 Gal4-RORgamma UAS-luciferase reporter, 20 h. Potency, µM (top dose mostly 53.6 µM), inactives show top-dose activity change, negative = inhibition, usual class: inhibitors. 5.4% of 310,000 active. AID 2551, 2010; note: potency is the fitted concentration of half-maximal effect; nearly all actives have a fitted effect of over 60% in size
Target sequence (P51450 whole entry, looked up, the tested form may be a part): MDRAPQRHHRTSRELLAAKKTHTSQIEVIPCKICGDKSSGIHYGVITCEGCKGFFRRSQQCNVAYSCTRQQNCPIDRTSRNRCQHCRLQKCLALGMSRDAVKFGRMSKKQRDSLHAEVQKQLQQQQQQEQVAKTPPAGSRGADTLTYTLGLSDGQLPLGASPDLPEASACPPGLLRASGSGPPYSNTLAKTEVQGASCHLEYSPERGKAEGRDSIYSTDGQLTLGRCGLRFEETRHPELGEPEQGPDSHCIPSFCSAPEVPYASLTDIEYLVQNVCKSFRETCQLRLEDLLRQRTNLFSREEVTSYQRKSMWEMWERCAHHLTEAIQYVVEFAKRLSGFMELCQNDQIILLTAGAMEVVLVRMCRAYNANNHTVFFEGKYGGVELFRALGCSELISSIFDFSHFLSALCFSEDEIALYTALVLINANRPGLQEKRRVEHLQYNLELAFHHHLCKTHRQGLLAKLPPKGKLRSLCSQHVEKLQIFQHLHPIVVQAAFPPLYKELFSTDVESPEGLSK
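Stably transfected Drosophila Schneider cells are the test system, with ROR gamma fused to Gal4 and luciferase under UAS control; luminescence is read after 20 hr of 700 uM copper sulfate induction at ambient temperature.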
B2AR arrestin – qHTS assay of beta-arrestin-biased ligands of beta2-adrenergic receptor; AID 492947, 2010; Potency, µM (highest dose often 46.1 µM), inactives show at the highest dose activation, actives largely listed as activators; Beta-2 adrenergic receptor (Homo sapiens), P07550; beta-arrestin recruitment to beta2AR, cell-based reporter; 0.02% of 330,000 active;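 note: potency is the fitted concentration of half-maximal effect; 0% = DMSO controls and full agonism = EC100 isoproterenol or metaproterenol; nearly all actives have a fitted effect of over 65% in size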
TSHR antag – Antagonists of the Thyroid Stimulating Hormone Receptor: HTS campaign | Thyrotropin receptor (Homo sapiens), P16473 | TSHR-expressing cells, TSH-stimulated cAMP HTRF, 2 h; hits give low values | activity change, negative = inhibition, % at 11.5 µM | 0.2% of 330,000 active;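 active = activity change below a set negative limit, meaning inhibition stronger than a set level, cut at about -70% in these data; inconclusive = activity change between two set negative limits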
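Cell-based HTRF cAMP assay; TSHR cells + compound, TSH EC80 (4nM final), 2 h, 37 deg C. Lysis with anti-cAMP cryptate and cAMP-d2, 30 min RT, read 665/620 nm.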
ELG1 repair inh – qHTS screen for small molecules that inhibit ELG1-dependent DNA repair in human embryonic kidney (HEK293T) cells expressing luciferase-tagged ELG1 | HEK293T ELG1-luciferase reporter, luminescence, 16 h; DNA damage induced by 5-fluorouridine | Potency, µM (highest dose often 46.1 µM), inactives show at the top dose activity change, negative = inhibition, most hits filed as inhibitors | AID 504467, 2011 | 2.3% of 330,000 active; note: potency is the fitted concentration of half-maximal effect; nearly all actives have a fitted effect of over 55% in size
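Overnight (16 hr) co-exposure of 2,000 cells/well to 5-fluorouridine and compound at 37 °C preceded detection. Luciferase was quantified via ONE-Glo luminescence; loss of signal denotes inhibition.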
Gal4-VP16 FLuc – VP16 counterscreen qHTS for inhibitors of ROR gamma transcriptional activity. 3.5% of 310,000 active. AID 2546, 2010. Drosophila S2 Gal4-VP16 UAS-luciferase, luminescence, 20 h. Potency, µM (highest dose often 53.6 µM), for inactives: top-dose activity, negative = inhibition, usual class: inhibitors;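 note: Gal4-VP16 expression switched on by copper sulfate through the metallothionein promoter; potency is the fitted concentration of half-maximal effect; nearly all actives have a fitted effect of over 50% in size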
The depositor's hits bear a star; u = inconclusive; x = no result given; [ ] = dose if it differs, or a comment. An excerpt weighted towards active compounds, which were near 7.5% of everything screened. Unless noted, calls come from the whole dose curve; as a rule, active = well fitted curve in the direction sought with a large enough effect; inconclusive = small, poorly fitted or top-dose-only effect, or another doubt; inactive = no such curve, though single readings can be large; an effect the other way counts as inactive or inconclusive. Unless noted, % is set by controls: 0 for no effect and ±100 for the full control effect.

SMILES	RORgamma inh	B2AR arrestin	TSHR antag	ELG1 repair inh	Gal4-VP16 FLuc
O=C(Nc1nccs1)c1cn2ccccc2n1	2µM*	-0.6%	16.9	u	7.08µM*
Cc1nn(-c2ccccc2)c(C)c1C(=O)OCC(=O)Nc1cccc(S(N)(=O)=O)c1	x	2.8%	-4.0	u	x
C[C@@H]1COC(=O)O1	-11.8%	x	x	x	-2.3%
Cc1ccc(NC(=O)c2ccc3c(c2)N(CC(=O)N2CCCCC2)C(=O)C(C)(C)O3)cc1	-14.0%	-0.2%	-10.3	13µM*	-3.5%
C=CCNC(=S)Nc1sc2c(c1C(N)=O)CCCC2	11.2µM*	0.0%	-3.4	u	u
COc1cc(OC)cc(C2=Nn3c(nnc3-c3ccccc3O)SC2)c1	-1.9%	x	x	x	u
COc1ccccc1-n1cnnc1SCC(=O)Nc1cc(C(C)(C)C)nn1-c1ccccc1	u	-0.6%	-3.8	u	u
CCCCc1ccc(NC(=O)Nc2cnccn2)cc1	u	1.2%	-16.3	u	1.5%
CCOC(=O)c1nc(Nc2ccc(N3CCOCC3)cc2)c2ccccc2n1	-3.2%	0.5%	-12.7	u	10.5%
CN(C)/C=C(\C#N)S(=O)(=O)c1ccccc1	-13.4%	-0.2%	-7.3	-10.7%	3.4%
CN(CC(=O)Nc1cccc(F)c1)C(=O)c1cc(-c2ccco2)nc2ccccc12	x	0.1%	2.5	u	x
Cc1cccc(Nc2nc(-c3c(C)nc4ccccn34)cs2)c1	12.6µM*	-0.1%	-34.5	u	u
Cc1[nH]c2ccccc2c1C(c1ccccn1)N1CCCC1 (centres undefined)	-25.6%	0.1%	-3.6	-2.0%	-1.8%
Cc1ccc(NS(=O)(=O)c2cccc(C(=O)Nc3cc(C)on3)c2)cc1	u	-0.4%	-3.0	20.6µM*	-24.0%
O=C(NNc1ccccc1)C(=O)NNS(=O)(=O)c1ccc(CCCl)cc1	26.0%	-0.7%	-5.9	6.51µM*	-4.9%
COc1ccc(CCN(Cc2cccs2)S(=O)(=O)c2ccc(-n3cnnn3)cc2)cc1OC	-5.9%	-0.4%	-19.0	16.4µM*	1.8%
CCn1c(=S)[nH]c2c(c1=O)C(C)(C)Cc1ccccc1-2	1µM*	2.5%	-7.6	5.1%	3.55µM*
O=Cc1cn(CC(=O)N2CCCCC2)c2ccccc12	12.6%	-0.8%	4.4	10.4%	3.0%
COCc1ccc(C(=O)Nc2cccc(S(=O)(=O)N(C)c3ccccc3)c2)cc1	x	0.0%	-16.0	18.3µM*	x
O=C(Nc1ccc(Cl)c(S(=O)(=O)N2CCOCC2)c1)c1ccc(OCC2CCCO2)cc1 (centres undefined)	-11.8%	0.1%	-87.1*	2.91µM*	u
COC(=O)C1=C(C)NC(C)=C(C(=O)OCC2CCCO2)C1c1cccc(Cl)c1 (centres undefined)	-1.0%	0.8%	3.6	-3.3%	9.7%
N#C/C(=C\c1ccc(O)c(O)c1)C(=O)NCCCCc1ccccc1	u	x	x	x	31.6µM*
O=C(CN(c1cccc(Cl)c1)S(=O)(=O)c1ccc(Cl)cc1)NCc1ccccn1	-19.9%	0.6%	2.8	u	17.0%
O=C(C1CC1)N1CCC(c2nc(-c3ccc(S(=O)(=O)NCC4CCCO4)cc3)no2)CC1 (centres undefined)	25.9%[0.365 µM]	0.2%	-7.3	-23.2%	x
CCOc1ccc(NC(=O)C2CCCN(S(=O)(=O)c3cccc4nsnc34)C2)cc1 (centres undefined)	44.1%	0.0%	1.7	23.1µM*	-11.3%
SMILES	RORgamma inh	B2AR arrestin	TSHR antag	ELG1 repair inh	Gal4-VP16 FLuc
COc1ccc(S(=O)(=O)N/N=C(/C)c2ccc(Cl)cc2)cc1	15.2%	-0.4%	-3.6	0.5%	-4.9%
O=C(NC1=NCCS1)c1cc(-c2cccc(Br)c2)nc2ccccc12	7.08µM*	-0.6%	-14.2	u	u
CCN(CC)S(=O)(=O)c1ccc(N2CCOCC2)c(NC(=O)COc2ccc(C#N)cc2)c1	u	0.0%	0.0	0.0%	-2.4%
Cc1ccc(C(=O)Nc2cnc3ccccc3c2)cc1	3.16µM*	-0.4%	-8.8	u	2.82µM*
O=C(/C=C/c1ccco1)NCC1COc2ccccc2O1 (centres undefined)	2.5%	3.3%	-0.4	u	11.2µM*
Cc1cc(NCCO)nc(-n2nc(C)cc2C)n1	6.31µM*	-1.0%	15.2	-1.0%	20µM*
CN(C(=S)NC(=O)C1(C)CC1(Cl)Cl)c1ccccc1 (centres undefined)	u	-0.6%	1.8	19.2%	u
Cc1cccc(-n2c(CNC(=O)c3ccc(S(=O)(=O)N4CCCCC4)cc3)n[nH]c2=S)c1	7.9%	-0.2%	-12.7	0.1%	0.9%
Cc1cc(C(=O)Nc2nnc(C3CCCCC3)s2)no1	20µM*	x	x	x	1.6%
COc1ccc2oc(C(=O)N3CCN(S(=O)(=O)c4cccc([N+](=O)[O-])c4)CC3)c(C)c2c1	17.5%	-0.7%	-3.5	7.3µM*	5.7%
Cc1ccc(Nc2nc3c(c(=O)[nH]2)CCCC3)cc1	16.1%	-0.1%	-3.3	u	u
COc1ccc(CNC(=O)/C=C/c2cc([N+](=O)[O-])ccc2OC(F)F)cc1	41.7%	0.5%	-3.7	-24.4%	4.9%
CC(C)Oc1ccc(CNC(=O)c2cc(S(=O)(=O)N3CCOCC3)cn2C)cc1	15.1%	0.3%	-6.4	13.0%	2.4%
Cc1ccc(C(=O)N/N=C/c2cc(C)n(-c3ccc(Br)cc3)c2C)cc1[N+](=O)[O-]	0.398µM*	-0.6%	-3.7	u	1.41µM*
CS(=O)(=O)c1ccc([C@@H](O)[C@@H](COC(=O)CN)NC(=O)C(Cl)Cl)cc1	24.9%	x	x	x	-6.2%
CCc1cccc(CC)c1NC(=S)NCCc1ccc(O)c(O)c1	12.6µM*	0.0%	1.1	-21.6%	-14.1%
COc1ccc(-c2ccc(-c3nc4c(c(=O)[nH]c(=O)n4Cc4ccccc4)n3C)o2)c([N+](=O)[O-])c1	-3.5%[10 µM]	-0.7%	9.9	5.8µM*	-36.8%
C/C(=N\N=C1\NC(=O)C(CC(=O)O)S1)c1ccccn1 (centres undefined)	-28.2%	0.0%	9.3	0.0%	3.5%
N#Cc1ccccc1NC(=S)NC(=O)C1CCC1	u	-0.1%	1.1	1.7%	-5.7%
CCOC(=O)C1CCCN(C(=O)CCCn2nnnc2CN2CCOCC2)C1 (centres undefined)	-32.4%	-0.3%	9.9	u	-6.7%
Cc1ccc2cc(CN(Cc3ccc4c(c3)OCO4)Cc3nnnn3Cc3ccco3)c(=O)[nH]c2c1	-19.6%	-0.2%	1.2	u	13.7%
O=S(=O)(Nc1ccncc1)c1cc(Cl)c(Cl)cc1Cl	u	-0.2%	-15.4	6.8%	2.6%
